Measurements published in PubChem BioAssay.

Assays:
PEG-3 [1] = target: PEG-3 (UniProt Q6IN02); test: inhibition of PEG-3 promoter-driven reporter – cell-based, HeLa, luciferase, CREF/GAPDH counter-screen panel, dose response (AID 624167); details: CREF/GAPDH counter-screens; HeLa PEG-Prom luciferase reporter, overnight, run 1, dose range 1, at 100 µM (top of the series) unless noted
PEG-3 [2] = target: PEG-3 (UniProt Q6IN02); test: as above; details: CREF/GAPDH counter-screens; HeLa PEG-Prom luciferase reporter, overnight, run 2, dose range 1, at 100 µM (top of the series) unless noted

Chain of PEG-3 (Q6IN02 whole entry, looked up): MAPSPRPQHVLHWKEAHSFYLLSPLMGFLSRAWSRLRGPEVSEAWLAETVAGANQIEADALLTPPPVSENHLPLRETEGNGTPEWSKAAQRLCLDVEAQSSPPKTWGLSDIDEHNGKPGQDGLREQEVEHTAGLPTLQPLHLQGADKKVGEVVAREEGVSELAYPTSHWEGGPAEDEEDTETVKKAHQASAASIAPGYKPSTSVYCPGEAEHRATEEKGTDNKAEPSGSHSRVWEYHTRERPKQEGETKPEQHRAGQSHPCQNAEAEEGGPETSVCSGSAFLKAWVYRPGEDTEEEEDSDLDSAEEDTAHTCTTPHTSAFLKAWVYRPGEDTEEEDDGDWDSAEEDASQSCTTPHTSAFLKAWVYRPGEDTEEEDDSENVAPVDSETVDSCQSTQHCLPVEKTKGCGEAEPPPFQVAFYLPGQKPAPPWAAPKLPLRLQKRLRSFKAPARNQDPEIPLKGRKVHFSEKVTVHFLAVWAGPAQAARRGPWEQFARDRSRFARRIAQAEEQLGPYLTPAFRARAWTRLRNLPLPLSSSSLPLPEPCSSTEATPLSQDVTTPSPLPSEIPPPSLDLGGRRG

Structure (SMILES)	inhibition (PEG-3 [1]) [%]	inhibition (PEG-3 [2]) [%]
O=C(CN1CCCC1)Nc1ccc(-c2nc3cc(NC(=O)CN4CCCC4)ccc3o2)cc1	98.9	102
COc1ccccc1CNC(=O)c1c(N)n(CCCN2CCOCC2)c2nc3ccccc3nc12	99.1	99
COc1cc(OC)c(OC)cc1CCC(C)NCCC(c1ccccc1)c1ccccc1 (stereo not drawn)	100	96.7
C[C@@]12C(=O)Nc3cc(Cl)ccc3C(=O)N1[C@H]1c3cc(Cl)ccc3OC[C@@H]1[C@@H]2c1ccccc1	32.1	36.4
Cc1ccccc1NC(=O)C(=Cc1ccc(C(=O)O)cc1)C(=O)Nc1ccccc1C	90.3	101
COC(=O)c1cc(=O)n(Cc2ccco2)c(=Nc2ccc(F)cc2)s1	102	102
COc1ccc(CNCCC(c2ccccc2)c2ccc(OC(C)C)cc2)cc1OC (stereo not drawn)	101	102
O=c1[nH]c(=O)n(C2OC(CO)C(O)C2O)cc1F (stereo not drawn)	68.7	76.9
Cc1ccc2cccc(OCC(=O)Nc3cccc(S(=O)(=O)N4CCCC4)c3)c2n1	94.5	97.2
CC(NC(=O)c1ccc([N+](=O)[O-])o1)C12CC3CC(CC(C3)C1)C2 (stereo not drawn)	99.4	98.5
CC(C)c1ccc(/C=N/Nc2ccc(C(=O)O)cc2)cc1	89.9	84
CCN1CCCC1CN(Cc1cc2ccc(C)cc2[nH]c1=O)C(=S)Nc1ccc(OC)cc1 (stereo not drawn)	102	99.5
COc1cccc(-c2sc3ccc(OC)cc3c2-c2ccc(OCCN(C)C)cc2)c1	94.3	98.3
Cc1c(CCOC(=O)C23CC4CC(CC(C)(C4)C2)C3)sc[n+]1CC(=O)c1ccccc1	99.3	97.8
